# Experimental data from PubChem BioAssay (Tox21).
# Unmarked numbers belong to inactive results. Calls of active or inactive are those of the source. Calls follow the shape of the dose curve; as a rule, active = well fitted curve in the direction sought with a large enough effect in the repeat runs; inconclusive = weak or mixed curves; inactive = flat fitted curve, though single readings scatter.
# Experiment: qHTS assay to test for compound auto fluorescence at 535 nm (green) in HEK293 cell free culture (AID 720682)
# Settings: cell-free medium, green autofluorescence 485/535 nm, active compounds read high; series mostly up to 91.3 µM; activity change: at the top concentration
# Text: U.S. Tox21 Program National Center for Advancing Translational Sciences [NCATS] NIH Chemical Genomics Center [NCGC] U.S. Environmental Protection Agency [EPA] National Institutes of Environmental Health Sciences [NIEHS] National Toxicology Program [NTP] U.S. Food and Drug Administration [FDA] Tox21 Assay Overview: Compound auto fluorescence often interferes with screening of the compound library against various biological targets and signaling pathways. Some of these compounds may have fluorophoric properties. Such properties may interfere with the assay outputs resulting in false positives and/or negatives. To decrease such complications and ensure the compound activities are relevant in terms of biological response, the Tox21 10K compound library was screened for auto fluorescence. From the fluorophores used as reporter signals in our screening assays, the auto fluorescence equivalencies of compounds against three fluorophores have been evaluated: Triamterene, Fluorescein and Rose Bengal sodium for blue, green and red fluorescence, respectively. The fluorescence intensities were measured using Excitation/Emission wavelengths at 405/460nm, 485/535nm and 540/590nm for blue, green and red labels, respectively. This assay includes the green fluorescence data.
# Tox21 Assay Protocol Summary: 5 uL of culture medium (DMEM containing 10% FBS) per well was dispensed into black wall/clear bottom 1536-well plates using a Multidrop Combi Dispenser (ThermoFisher Scientific, Waltham, MA). After 23 nL compound or DMSO vehicle was transferred into assay plate by a pintool work station (Kalypsys, San Diego, CA), fluorescence intensities in the assay plates were measured by an Envision (PerkinElmer, Shelton, CT) plate reader using three labels for measuring blue, green and red fluorescence at […] 460, 535 and 590nm respectively.
# % is scaled to controls: 0 for no effect and ±100 for the full control effect.
SMILES,activity change,outcome
CCOP(=S)(OCC)Oc1ccc(Cl)cc1Cl,-0.0407%,
Cc1ccc(Cl)c(O)c1,-0.088% [at 46 µM],
CCNc1nc(Cl)nc(NC(C)(C)C)n1,0.0051%,
CC1NCCOC1c1ccccc1 (stereo not given),-0.0311% [at 46 µM],
O=C1C2CC=CCC2C(=O)N1SC(Cl)(Cl)Cl (stereo not given),,inactive
CCN[C@@H](C)Cc1ccccc1,-0.102% [at 95.7 µM],
CNC(=O)O/N=C(/CSC)C(C)(C)C,-0.0164%,
NNC(N)=O,-0.059% [at 95.7 µM],
COP(=O)(OC)O/C(C)=C/C(=O)N(C)C,-0.0606%,
CCOC(=O)C(SP(=S)(OC)OC)c1ccccc1 (stereo not given),-0.224%,
N#CN,,inactive
CCN(CC)CCOC(=O)C(O)(c1ccccc1)c1ccccc1,0.0101% [at 46 µM],
Clc1cc2c(cc1Cl)Oc1cc(Cl)c(Cl)cc1O2,-0.0409% [at 0.37 µM],
Brc1c(Br)c(Br)c(Br)c(Br)c1Br,0.039% [at 3.72 µM],
O=C1CCCCC1Cl (stereo not given),0.15% [at 95.7 µM],
N[C@@H]1C[C@H]1c1ccccc1,0.0036% [at 46 µM],
CC(=O)OCC1=C(C(=O)O)N2C(=O)[C@@H](N)[C@H]2SC1,0.0026% [at 18.6 µM],
O=[N+]([O-])c1cccc(CCl)c1,-0.0479% [at 95.7 µM],
C=CC(=O)OCCN(C)C,-0.0055%,
CS(=O)(=O)c1ccc(C(=O)C2C(=O)CCCC2=O)c(Cl)c1COCC(F)(F)F,0.0918%,

SMILES,activity change,outcome
CN(C)CCN(C)C,0.0644%,
COP(=O)(O)OC,-0.042% [at 95.7 µM],
CCC1(c2cccc(O)c2)CCCCN(C)C1 (stereo not given),0.0131% [at 18.6 µM],
NCC1(CC(=O)O)CCCCC1,0.0242% [at 18.6 µM],
CCOC(=O)CCl,0.141%,
CNC(=O)Oc1ccccc1C(C)C,0.0405%,
CCNP(=S)(OC)O/C(C)=C/C(=O)OC(C)C (stereo not given),0.0539%,
CN(C)C(=O)Oc1cc(OC(=O)N(C)C)cc(C(O)CNC(C)(C)C)c1 (stereo not given),-0.0374% [at 18.6 µM],
O=C(Cl)C(Cl)(Cl)Cl,0.0905%,
c1cncc([C@@H]2CCCCN2)c1,0.0569%,
CC(C)NCC(O)c1ccc([N+](=O)[O-])cc1 (stereo not given),-0.0102% [at 46 µM],
CCN(CCO)CCO,-0.0059%,
CCOC(=O)C(Cl)Cc1cc(-n2nc(C)n(C(F)F)c2=O)c(F)cc1Cl (stereo not given),0.0295%,
CC(C)(C)C(=O)C(Cl)Cl,0.0226%,
CCOC(=O)c1ncn2c1CN(C)C(=O)c1c(I)cccc1-2,-0.0522% [at 46 µM],
COc1cc(CCN)cc(OC)c1OC,0.0014% [at 95.7 µM],
C=CCN1CC[C@]23CCCC[C@H]2[C@H]1Cc1ccc(O)cc13,-0.0152% [at 46 µM],
COc1ccccc1OC,0.0408%,
N#CN=C1SCCN1Cc1ccc(Cl)nc1,-0.0127%,
C=CCc1cc(OC)c2c(c1)OCO2,-0.0303% [at 95.7 µM],
